PubChem BioAssay AID2405 (Southern Research Specialized Biocontainment Screening …, 2010)
Activity calls are given as the source filed them. How the calls were made is not given here.

Test: RSV cytopathic effect inhibition in HEp-2 – cell-based, probe candidates (AID 2405)
Conditions: HEp-2 cells, hits give high values; at 100 µM unless noted
For O=C(CSc1nc2ccccc2c(=O)n1-c1ccc(F)cc1)Nc1ccc2c(c1)OCCO2, the maximum inhibition was 15% [at 50 µM] (inactive).
For COc1cccc(C(NC(=O)c2ccccc2)c2ccc3cccnc3c2O)c1 (configuration not stated), the maximum inhibition was 3.45% [at 12.5 µM] (inactive).
With O=C(Nc1nc(-c2ccc(Cl)cc2)cs1)c1ccccc1Cl the maximum inhibition was 4.1% (inactive).
For CC(=O)Nc1ccc2nc3n(c(=O)c2c1)CCC3, the maximum inhibition was 1.57% [at 50 µM] (inactive).
In the case of COc1cccc2c(=O)n(-c3ccccc3)c(SCC(=O)Nc3ccc4c(c3)CCC4)nc12, the maximum inhibition was 21.8% (inactive).
With Cc1cc(OC(=O)c2c(F)cccc2F)n(Cc2ccccc2)n1 the maximum inhibition was 0.49% [at 3.13 µM] (inactive).
In the case of CCCN1CCN(CCCNC(=O)c2cc3c(s2)-c2c(C)cccc2OC3)CC1, the maximum inhibition was 0.38% [at 0.2 µM] (inactive).
In the case of COc1ccc(-c2csc(N(CCCBr)C(=O)c3ccccc3Cl)n2)cc1, the maximum inhibition was 3.83% [at 50 µM] (inactive).
For O=C(CSc1nc2ccccc2c(=O)n1-c1ccc(F)cc1)Nc1ccc2c(c1)CCC2, the maximum inhibition was 2.76% (inactive).
For O=C(CSc1nc2ccccc2c(=O)n1-c1ccccc1F)Nc1ccc2c(c1)CCC2, the maximum inhibition was 7.99% [at 12.5 µM] (inactive).
For COc1ccc(-c2csc(N(CCCN(C)C)C(=O)c3ccccc3Cl)n2)cc1, the maximum inhibition was 0.91% [at 6.25 µM] (inactive).
For O=C(CSc1nc2ccccc2c(=O)n1-c1ccc(Cl)c(Cl)c1)Nc1ccc2c(c1)CCC2, the maximum inhibition was 5.37% (inactive).
With O=C(CSc1nc2ccccc2c(=O)n1-c1ccc(F)cc1F)Nc1ccc(N2CCOCC2)cc1 the maximum inhibition was 1.49% (inactive).
For COc1ccc(-c2csc(N(CCCN(C)C)C(=O)c3ccccc3C)n2)cc1, the maximum inhibition was 0.96% [at 0.2 µM] (inactive).
With COc1ccc(Cn2nc(C)cc2OC(=O)c2ccccc2)cc1 the maximum inhibition was 0.91% [at 25 µM] (inactive).
For COc1ccc(-c2csc(N(C)C(=O)c3ccccc3Cl)n2)cc1, the maximum inhibition was 2.66% [at 12.5 µM] (inactive).
In the case of O=C(CSc1nc2ccccc2c(=O)n1-c1ccc(F)cc1)Nc1cccc2ccccc12, the maximum inhibition was 16.6% (inactive).
In the case of COc1ccc(-c2csc(N(CCCN(C)C)C(=O)c3ccccc3F)n2)cc1, the maximum inhibition was 5.17% (inactive).
For O=c1c2cccc(Cl)c2nc2n1CCC2, the maximum inhibition was 1.74% [at 50 µM] (inactive).
In the case of C=CCN(C(=O)c1ccccc1Cl)c1nc(-c2ccc(OC)cc2)cs1, the maximum inhibition was 7.65% (inactive).
In the case of O=C(CSc1nc2ccc(F)cc2c(=O)n1-c1ccccc1)Nc1ccc2c(c1)CCC2, the maximum inhibition was 14.7% (inactive).
For Cc1ccc2nc(SCC(=O)Nc3ccc4c(c3)CCC4)n(-c3ccccc3)c(=O)c2c1, the maximum inhibition was 47.5% [at 12.5 µM] (inactive).
In the case of CC1(O)c2cc(Br)ccc2N=C2CCCN21 (configuration not stated), the maximum inhibition was 2.76% (inactive).
For O=C(CSc1nc2cccc(F)c2c(=O)n1-c1ccccc1)Nc1ccc2c(c1)CCC2, the maximum inhibition was 20.4% (inactive).
In the case of CCCCN(C(=O)c1ccccc1Cl)c1nc(-c2ccc(OC)cc2)cs1, the maximum inhibition was 5.05% [at 25 µM] (inactive).
For OC1c2cc(Br)ccc2N=C2CCCCN21 (configuration not stated), the maximum inhibition was 6.83% (inactive).
In the case of CC1CCN(CCCNC(=O)c2cc3c(s2)-c2ccccc2OC3)CC1, the maximum inhibition was 3.42% [at 50 µM] (inactive).
